This is part of a sample that, as a whole, favours compounds with a hit. Of some 83,000 tested, about 20% had one in any assay.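 Cells were grown in 96-well plates and exposed to the test compound at a single concentration for 48 hours; results are reported as percent growth, with values below 10 considered active.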 A number with no mark means an inactive call. The source made the active and inactive calls.
Legend:
Assay in all cases: NCI-60 one-dose screen, 48 h (100 = growth as untreated, 0 = no growth, -100 = all killed)
Conditions in all cases: 10 µM unless noted
HCT-15 colon = test system: HCT-15 colon
HT29 colon = test system: HT29 colon
SNB-75 CNS = test system: SNB-75 CNS
SNB-19 CNS = test system: SNB-19 CNS
U251 CNS = test system: U251 CNS
PC-3 prostate = test system: PC-3 prostate
SK-MEL-5 melanoma = test system: SK-MEL-5 melanoma
UACC-62 melanoma = test system: UACC-62 melanoma
SK-MEL-28 melanoma = test system: SK-MEL-28 melanoma
SK-MEL-2 melanoma = test system: SK-MEL-2 melanoma
EKVX NSCLC = test system: EKVX NSCLC
SN12C renal = test system: SN12C renal
TK-10 renal = test system: TK-10 renal
ACHN renal = test system: ACHN renal
CAKI-1 renal = test system: CAKI-1 renal
A498 renal = test system: A498 renal
CCRF-CEM leukemia = test system: CCRF-CEM leukemia
MOLT-4 leukemia = test system: MOLT-4 leukemia
UO-31 renal = test system: UO-31 renal

SMILES	growth (HCT-15 colon)	growth (HT29 colon)	growth (SNB-75 CNS)	growth (SNB-19 CNS)	growth (U251 CNS)	growth (PC-3 prostate)	growth (SK-MEL-5 melanoma)	growth (UACC-62 melanoma)	growth (SK-MEL-28 melanoma)	growth (SK-MEL-2 melanoma) [%]	growth (EKVX NSCLC) [%]	growth (SN12C renal)	growth (TK-10 renal)	growth (ACHN renal)	growth (CAKI-1 renal)	growth (A498 renal)	growth (CCRF-CEM leukemia) [%]	growth (MOLT-4 leukemia)	growth (UO-31 renal)
COc1ccc(-c2c(-c3nc4ccc(N5CCOCC5)cc4[nH]3)[nH]c(C)c2C(C)=O)cc1	3.79% (active)	20.8%	1.76% (active)	39.7%	54.3%	48.7%	22.2%	15.7%	45.8%	77.1	42.1	52.6%	-4.3% (active)	34.2%	16.9%	27.2%	43.4	51.9%	–
C=C(C)[C@@H]1CC[C@]2(C(=O)N3CCN(CC)CC3)CC[C@]3(C)[C@H](CC[C@@H]4[C@@](C)(CCC(=O)N5CCN(CC)CC5)[C@H](C(=C)C)CC[C@]43C)[C@@H]12	9.11% (active)	17.3%	69.2%	85.1%	40.6%	32.5%	45.5%	50.9%	55.8%	90.2	52.5	66.9%	49.6%	-49.8% (active)	-15.3% (active)	–	49.4	34%	28.2%
Cc1csc(-c2ccc3c(c2)COC3(CCCN(C)C)c2ccc(F)cc2)c1 (stereo not given)	14.4%	-39.6% (active)	32%	74.8%	-45.1% (active)	28%	73.6%	-73.6% (active)	37.5%	25.8	72.2	–	55%	63.6%	27.7%	86.2%	11.3	-17.4% (active)	44.7%
N#C/C(=C\c1ccc(-c2ccc(Br)cc2)o1)c1nc(-c2ccco2)cs1	80.1%	99.5%	78.9%	92.7%	93.9%	91.5%	85%	81%	100%	103	41.6	92.3%	38.7%	95.8%	88.8%	–	89.9	94.2%	74.7%
C=COCCCCCCCCCCCCCCCCCC	114%	102%	122%	96.9%	106%	84.5%	112%	88.6%	104%	111	118	88.4%	101%	108%	99.7%	92.7%	91.5	96.3%	–
N#CC1C(=N)Cc2ccccc2-c2ccccc21 (stereo not given)	37.9%	12.4%	54.3%	64.1%	37.7%	62.1%	40.7%	39.1%	58.3%	31.1	67.1	54.2%	78.1%	75%	29%	–	62.6	25.8%	53.8%
Cc1ccc(-c2nc([P+](c3ccccc3)(c3ccccc3)c3ccccc3)c(N3C[C@H]4C[C@H](C3)c3cccc(=O)n3C4)o2)cc1	86.8%	92.3%	74.6%	64.1%	58.8%	82.7%	68%	54.5%	62%	87.7	80.6	95.2%	98.8%	109%	98.5%	–	78.4	96.6%	83.6%
COc1cc2c(cc1OC)C(=O)/C(=C/c1cc(-c3ccc4c(c3)OCO4)n[nH]1)C2	-39.9% (active)	-29.5% (active)	-4.64% (active)	9.31% (active)	-75.5% (active)	-65.7% (active)	48.4%	25.8%	0.563% (active)	81.3	–	6.08% (active)	-9.8% (active)	-7.41% (active)	56.4%	25.8%	–	–	-72.6% (active)
O=C(O)c1cccc2c1Cc1cc([N+](=O)[O-])ccc1-2	106%	112%	83.5%	108%	104%	110%	105%	102%	108%	102	61.9	–	123%	102%	89.5%	93.1%	–	94%	103%
CC[C@H](CC[C@@H](C)[C@H]1CC[C@H]2[C@@H]3/C(=C/c4cccnc4)C(=O)C4=CC(=O)CC[C@]4(C)[C@H]3CC[C@]12C)C(C)C	78.9%	81.4%	110%	88.6%	0.689% (active)	66.7%	79.8%	76.6%	75.7%	103	99	–	112%	93.9%	77.9%	98.3%	43.4	67.5%	65.4%
Oc1cc(/C=C/c2nc(N3CCOCC3)c3cc(Cl)c(Cl)cc3n2)cc(O)c1O	98.9%	120%	91.5%	102%	102%	101%	90%	98.8%	109%	102	–	104%	95.8%	99.9%	–	92.5%	109	85.3%	95.2%
COc1ccc(-c2nc3ccccn3c2-c2nc3ccc(Cl)cc3[nH]2)cc1	89.1%	83.7%	67.5%	96.2%	92.9%	57.5%	83%	86.3%	101%	97.5	–	97.3%	103%	86.3%	93.2%	91.9%	–	–	97.6%
CCc1ccc(-c2ccc(Nc3ccccc3)nn2)cc1S(N)(=O)=O	65.3%	68%	123%	105%	80.8%	60.6%	79.8%	81.1%	87.7%	78.9	–	88.6%	116%	77%	92.6%	72.2%	–	–	101%
NC1(N)C=CC2=C(C=C1)C1(N)C3=C(C=CC(N)(N)C=C3)N2C2(N)C3=C(C=CC(N)(N)C=C3)N1C1=C2C=CC(N)(N)C=C1	94.7%	94.4%	93.9%	101%	83.3%	72.2%	75%	81.5%	99.1%	103	–	82.2%	119%	83.5%	70.8%	88.3%	–	32.6%	59.9%
NC1=NN(c2ccccc2)C(=O)/C1=C/c1ccc(Cl)cc1	99.4%	102%	105%	96.9%	98.1%	82.8%	101%	81.2%	95%	96.2	96	–	91.2%	93.9%	97%	99.7%	101	102%	78.3%
Cn1c(/C(C#N)=C/c2ccc3ccccc3c2)cc2ccccc21	5.67% (active)	21.8%	15.3%	23.9%	34.1%	28.8%	-26.7% (active)	18.7%	63.4%	71.7	37.4	–	106%	35.4%	28.5%	2.85% (active)	11.8	19.9%	57.5%
COc1ccc(-c2nc3ncccn3c2-c2nc3ccc(Br)cc3[nH]2)cc1	84.6%	88.9%	86.8%	89.9%	89.7%	65.5%	74.9%	76.5%	92.6%	83.5	–	89%	101%	88.6%	93.7%	75.5%	–	–	84.4%

From PubChem BioAssay (NCI)
